Measured values from PMC7862700, “An all-to-all approach to the identification of sequence-specific readers for epigenetic DNA modifications on cytosine”.

Assays:
Assay in all cases: DAPPL (digital affinity profiling via proximity ligation, sequencing); 10 mM Tris-HCl pH 7.5, 50 mM NaCl, 1 mM DTT, 4% glycerol, room temperature, 30 min; GST-TFs on glutathione beads, 16-mer random dsDNA library, 0.1% formaldehyde crosslink after washing; high values mean tight binding
FEV = biological target: T1, FEV (Homo sapiens, UniProt Q99581 1-238); conditions: protein: recombinant; tags: N-terminal GST; dsDNA, one strand shown
T1 sequence: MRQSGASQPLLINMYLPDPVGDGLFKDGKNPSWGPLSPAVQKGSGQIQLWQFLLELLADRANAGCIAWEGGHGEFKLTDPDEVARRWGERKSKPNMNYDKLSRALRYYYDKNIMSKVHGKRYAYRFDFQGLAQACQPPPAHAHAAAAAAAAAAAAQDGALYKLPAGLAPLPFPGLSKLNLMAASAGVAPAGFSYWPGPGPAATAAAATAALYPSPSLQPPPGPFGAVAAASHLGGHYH
Summary of the method: (§1)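 Yeast served to express human transcription factors as GST fusions, which were then captured on glutathione beads and labelled with DNA barcodes. Pooled with a tag-only sample, they were incubated with 200 nmole of a 16-mer random double-stranded DNA library for 30 min at room temperature in Tris/NaCl/DTT/glycerol buffer, washed, crosslinked with 0.1% formaldehyde, ligated by proximity, amplified by PCR and sequenced. Dividing each hexamer's read frequency for a factor by its frequency for the tag-only sample gives the binding signal.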

ETV5 = ETV5 (Homo sapiens, UniProt P41161 1-510); conditions: protein: recombinant; tags: N-terminal GST; dsDNA, one strand shown
Summary of the method: as §1

HSF1 = HSF1 (Homo sapiens, UniProt Q00613 1-529); conditions: protein: recombinant; tags: N-terminal GST; chain copies: 3; dsDNA, one strand shown
Summary of the method: as §1

SPIC = biological target: T2, SPIC (Homo sapiens, UniProt Q8N5J4 1-248); conditions: protein: recombinant; tags: N-terminal GST; dsDNA, one strand shown
T2 sequence: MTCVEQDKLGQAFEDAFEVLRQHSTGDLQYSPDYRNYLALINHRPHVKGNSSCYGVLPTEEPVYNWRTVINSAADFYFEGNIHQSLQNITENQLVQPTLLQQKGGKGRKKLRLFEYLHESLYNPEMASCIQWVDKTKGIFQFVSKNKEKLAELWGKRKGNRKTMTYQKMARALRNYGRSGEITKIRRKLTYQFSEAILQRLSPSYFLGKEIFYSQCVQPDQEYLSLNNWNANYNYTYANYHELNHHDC
Summary of the method: as §1

ELF4 = ELF4 (Homo sapiens, UniProt Q99607 1-663); conditions: protein: recombinant; tags: N-terminal GST; dsDNA, one strand shown
Summary of the method: as §1

ELK4 = biological target: T3, ELK4 (Homo sapiens, UniProt P28324-2 1-405); conditions: protein: recombinant; tags: N-terminal GST; dsDNA, one strand shown
T3 sequence: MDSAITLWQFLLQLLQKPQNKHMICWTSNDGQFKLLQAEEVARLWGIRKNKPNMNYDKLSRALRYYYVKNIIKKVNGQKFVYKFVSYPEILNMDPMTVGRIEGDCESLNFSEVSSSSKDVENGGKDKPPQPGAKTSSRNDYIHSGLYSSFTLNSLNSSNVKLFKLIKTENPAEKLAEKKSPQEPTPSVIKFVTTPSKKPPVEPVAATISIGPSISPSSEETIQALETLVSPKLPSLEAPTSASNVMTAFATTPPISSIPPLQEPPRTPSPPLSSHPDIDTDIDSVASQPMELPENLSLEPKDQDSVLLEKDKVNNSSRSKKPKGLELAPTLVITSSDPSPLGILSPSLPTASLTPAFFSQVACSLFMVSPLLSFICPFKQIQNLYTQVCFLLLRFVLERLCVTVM
Summary of the method: as §1

ETV2 = biological target: T4, ETV2 (Homo sapiens, UniProt O00321 1-342); conditions: protein: recombinant; tags: N-terminal GST; dsDNA, one strand shown
T4 sequence: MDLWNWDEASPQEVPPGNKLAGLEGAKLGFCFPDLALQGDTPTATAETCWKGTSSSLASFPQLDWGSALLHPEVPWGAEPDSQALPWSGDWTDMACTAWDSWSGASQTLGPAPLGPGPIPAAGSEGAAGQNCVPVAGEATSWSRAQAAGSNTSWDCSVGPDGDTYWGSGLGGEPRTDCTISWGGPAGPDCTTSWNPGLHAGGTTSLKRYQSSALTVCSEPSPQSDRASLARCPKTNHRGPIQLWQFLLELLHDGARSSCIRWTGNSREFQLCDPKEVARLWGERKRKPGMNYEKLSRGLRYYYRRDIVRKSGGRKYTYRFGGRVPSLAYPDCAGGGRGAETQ
Summary of the method: as §1

ELF3 = biological target: T5, ELF3 (Homo sapiens, UniProt P78545 1-371); conditions: protein: recombinant; tags: N-terminal GST; dsDNA, one strand shown
T5 sequence: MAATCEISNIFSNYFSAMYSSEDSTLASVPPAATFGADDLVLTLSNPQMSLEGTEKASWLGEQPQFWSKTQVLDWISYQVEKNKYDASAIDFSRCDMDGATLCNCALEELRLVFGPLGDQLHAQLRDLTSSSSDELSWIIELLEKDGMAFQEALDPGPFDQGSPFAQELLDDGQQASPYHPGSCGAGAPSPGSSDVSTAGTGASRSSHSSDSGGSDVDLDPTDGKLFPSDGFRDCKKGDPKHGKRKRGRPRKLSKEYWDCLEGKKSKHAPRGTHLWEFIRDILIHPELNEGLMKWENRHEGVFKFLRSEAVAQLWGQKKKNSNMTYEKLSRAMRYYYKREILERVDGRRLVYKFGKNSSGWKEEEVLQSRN
Summary of the method: as §1

CRX = CRX (Homo sapiens, UniProt O43186 1-299); conditions: protein: recombinant; tags: N-terminal GST; dsDNA, one strand shown
Summary of the method: as §1

ETV1 = ETV1 (Homo sapiens, UniProt P50549 1-477); conditions: protein: recombinant; tags: N-terminal GST; dsDNA, one strand shown
Summary of the method: as §1

ERF = biological target: T6, ERF (Homo sapiens, UniProt P50548 1-548); conditions: protein: recombinant; tags: N-terminal GST; dsDNA, one strand shown
T6 sequence: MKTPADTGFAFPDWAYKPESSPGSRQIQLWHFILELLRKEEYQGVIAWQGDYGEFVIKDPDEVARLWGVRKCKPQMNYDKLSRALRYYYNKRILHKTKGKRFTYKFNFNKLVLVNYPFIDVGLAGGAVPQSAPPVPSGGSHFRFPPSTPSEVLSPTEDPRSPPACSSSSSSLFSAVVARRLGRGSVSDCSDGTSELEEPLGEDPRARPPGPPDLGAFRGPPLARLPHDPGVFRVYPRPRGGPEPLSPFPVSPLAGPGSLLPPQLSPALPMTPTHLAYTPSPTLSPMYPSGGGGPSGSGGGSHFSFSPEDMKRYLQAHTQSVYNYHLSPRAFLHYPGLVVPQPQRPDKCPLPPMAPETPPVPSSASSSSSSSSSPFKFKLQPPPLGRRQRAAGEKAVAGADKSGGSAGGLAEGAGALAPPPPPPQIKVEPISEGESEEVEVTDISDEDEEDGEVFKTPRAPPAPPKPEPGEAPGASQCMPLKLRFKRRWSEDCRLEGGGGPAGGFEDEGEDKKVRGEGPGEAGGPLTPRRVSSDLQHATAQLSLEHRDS
Summary of the method: as §1

ETV3L = biological target: T7, ETV3L (Homo sapiens, UniProt Q6ZN32 1-361); conditions: protein: recombinant; tags: N-terminal GST; dsDNA, one strand shown
T7 sequence: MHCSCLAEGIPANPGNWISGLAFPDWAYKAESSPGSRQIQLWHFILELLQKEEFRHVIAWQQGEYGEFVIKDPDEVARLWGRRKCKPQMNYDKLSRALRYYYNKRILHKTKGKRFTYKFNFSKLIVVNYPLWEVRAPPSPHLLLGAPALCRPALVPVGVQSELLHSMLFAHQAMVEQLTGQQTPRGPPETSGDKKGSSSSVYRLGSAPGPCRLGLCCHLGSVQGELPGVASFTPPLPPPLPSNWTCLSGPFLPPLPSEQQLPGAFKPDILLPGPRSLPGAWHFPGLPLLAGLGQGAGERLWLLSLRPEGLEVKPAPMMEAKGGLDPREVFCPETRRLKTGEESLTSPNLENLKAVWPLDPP
Summary of the method: as §1

ETS2 = biological target: T8, ETS2 (Homo sapiens, UniProt P15036 1-469); conditions: protein: recombinant; tags: N-terminal GST; dsDNA, one strand shown
T8 sequence: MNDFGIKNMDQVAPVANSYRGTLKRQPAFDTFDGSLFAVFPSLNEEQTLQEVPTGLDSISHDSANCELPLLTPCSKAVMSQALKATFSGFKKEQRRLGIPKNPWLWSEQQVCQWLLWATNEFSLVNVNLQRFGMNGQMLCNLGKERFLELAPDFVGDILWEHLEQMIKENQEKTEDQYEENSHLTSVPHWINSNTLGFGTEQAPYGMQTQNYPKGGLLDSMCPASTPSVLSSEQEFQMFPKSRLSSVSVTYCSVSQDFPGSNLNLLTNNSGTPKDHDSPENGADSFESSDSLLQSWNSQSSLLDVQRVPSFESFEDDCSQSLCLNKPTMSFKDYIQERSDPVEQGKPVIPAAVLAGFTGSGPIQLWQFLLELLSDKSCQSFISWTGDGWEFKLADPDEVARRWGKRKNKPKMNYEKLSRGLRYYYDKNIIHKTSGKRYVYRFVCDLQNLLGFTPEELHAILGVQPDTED
Summary of the method: as §1

SPDEF = biological target: T9, SPDEF (Homo sapiens, UniProt O95238 1-335); conditions: protein: recombinant; tags: N-terminal GST; dsDNA, one strand shown
T9 sequence: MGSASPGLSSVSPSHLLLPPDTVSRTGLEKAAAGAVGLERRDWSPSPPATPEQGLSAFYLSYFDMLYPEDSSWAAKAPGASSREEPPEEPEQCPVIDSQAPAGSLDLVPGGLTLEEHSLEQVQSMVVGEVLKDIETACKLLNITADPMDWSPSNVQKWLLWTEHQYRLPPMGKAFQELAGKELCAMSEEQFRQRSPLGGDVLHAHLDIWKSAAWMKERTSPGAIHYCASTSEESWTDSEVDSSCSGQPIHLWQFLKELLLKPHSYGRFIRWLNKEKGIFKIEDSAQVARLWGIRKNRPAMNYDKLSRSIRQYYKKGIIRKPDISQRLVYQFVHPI
Summary of the method: as §1

ETV7 = biological target: T10, ETV7 (Homo sapiens, UniProt Q9Y603 1-341); conditions: protein: recombinant; tags: N-terminal GST; dsDNA, one strand shown
T10 sequence: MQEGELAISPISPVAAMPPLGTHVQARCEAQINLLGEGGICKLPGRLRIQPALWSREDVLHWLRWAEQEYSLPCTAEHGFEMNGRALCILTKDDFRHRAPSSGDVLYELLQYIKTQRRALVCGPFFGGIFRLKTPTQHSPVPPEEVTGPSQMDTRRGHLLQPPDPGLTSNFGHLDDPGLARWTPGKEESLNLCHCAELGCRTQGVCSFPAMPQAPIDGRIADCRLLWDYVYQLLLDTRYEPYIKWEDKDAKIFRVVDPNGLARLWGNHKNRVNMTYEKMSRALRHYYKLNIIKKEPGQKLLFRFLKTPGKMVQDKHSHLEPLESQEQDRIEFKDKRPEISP
Summary of the method: as §1

ELF5 = biological target: T11, ELF5 (Homo sapiens, UniProt Q9UKW6-2 1-255); conditions: protein: recombinant; tags: N-terminal GST; dsDNA, one strand shown
T11 sequence: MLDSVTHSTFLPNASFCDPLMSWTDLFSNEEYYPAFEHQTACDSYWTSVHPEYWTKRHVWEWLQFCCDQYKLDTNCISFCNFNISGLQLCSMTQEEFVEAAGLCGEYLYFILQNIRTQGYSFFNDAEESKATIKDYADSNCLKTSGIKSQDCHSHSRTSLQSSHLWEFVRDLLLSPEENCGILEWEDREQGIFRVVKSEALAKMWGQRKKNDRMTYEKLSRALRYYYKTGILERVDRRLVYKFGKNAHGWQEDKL
Summary of the method: as §1

ETV3 = biological target: T12, ETV3 (Homo sapiens, UniProt P41162-2 1-143); conditions: protein: recombinant; tags: N-terminal GST; dsDNA, one strand shown
T12 sequence: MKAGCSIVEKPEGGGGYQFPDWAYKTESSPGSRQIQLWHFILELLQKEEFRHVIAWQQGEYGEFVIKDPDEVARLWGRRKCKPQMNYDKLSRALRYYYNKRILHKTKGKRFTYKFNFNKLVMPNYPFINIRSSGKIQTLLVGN
Summary of the method: as §1

ETV6 = ETV6 (Homo sapiens, UniProt P41212 1-452); conditions: protein: recombinant; tags: N-terminal GST; dsDNA, one strand shown
Summary of the method: as §1

CRX, sequence (O43186 whole entry): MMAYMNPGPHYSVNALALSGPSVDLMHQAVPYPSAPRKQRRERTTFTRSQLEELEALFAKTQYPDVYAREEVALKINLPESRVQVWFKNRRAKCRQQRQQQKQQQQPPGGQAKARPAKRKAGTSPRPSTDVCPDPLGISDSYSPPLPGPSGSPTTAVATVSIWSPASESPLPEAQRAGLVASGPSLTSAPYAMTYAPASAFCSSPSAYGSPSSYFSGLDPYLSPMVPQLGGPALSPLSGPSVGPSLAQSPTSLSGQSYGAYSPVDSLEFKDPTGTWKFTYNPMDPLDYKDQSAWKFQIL
ETV1, sequence (P50549 whole entry): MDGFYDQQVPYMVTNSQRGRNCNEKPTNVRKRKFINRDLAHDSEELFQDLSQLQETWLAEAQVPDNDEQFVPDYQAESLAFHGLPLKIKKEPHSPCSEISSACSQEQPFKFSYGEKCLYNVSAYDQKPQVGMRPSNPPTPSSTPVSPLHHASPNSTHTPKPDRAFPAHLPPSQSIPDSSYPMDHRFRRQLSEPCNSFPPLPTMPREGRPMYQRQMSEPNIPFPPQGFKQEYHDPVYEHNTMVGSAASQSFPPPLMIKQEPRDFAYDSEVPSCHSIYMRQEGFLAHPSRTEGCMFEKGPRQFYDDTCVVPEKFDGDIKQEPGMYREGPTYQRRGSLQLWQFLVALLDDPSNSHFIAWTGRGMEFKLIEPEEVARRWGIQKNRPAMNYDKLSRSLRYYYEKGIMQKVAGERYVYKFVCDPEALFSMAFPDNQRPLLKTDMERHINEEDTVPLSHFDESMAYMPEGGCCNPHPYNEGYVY
ETV6, sequence (P41212 whole entry): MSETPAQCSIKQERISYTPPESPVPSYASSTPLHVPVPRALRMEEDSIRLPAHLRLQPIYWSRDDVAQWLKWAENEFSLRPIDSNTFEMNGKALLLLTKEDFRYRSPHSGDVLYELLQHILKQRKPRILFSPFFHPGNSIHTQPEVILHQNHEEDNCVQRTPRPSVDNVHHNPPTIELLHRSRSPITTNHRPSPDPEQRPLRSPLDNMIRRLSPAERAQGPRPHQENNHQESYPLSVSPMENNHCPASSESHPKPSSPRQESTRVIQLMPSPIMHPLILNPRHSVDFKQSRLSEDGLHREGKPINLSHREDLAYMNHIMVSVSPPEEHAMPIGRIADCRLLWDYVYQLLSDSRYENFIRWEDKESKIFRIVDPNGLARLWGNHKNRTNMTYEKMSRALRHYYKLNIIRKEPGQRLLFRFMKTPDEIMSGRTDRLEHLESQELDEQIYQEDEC
ELF4, sequence (Q99607 whole entry): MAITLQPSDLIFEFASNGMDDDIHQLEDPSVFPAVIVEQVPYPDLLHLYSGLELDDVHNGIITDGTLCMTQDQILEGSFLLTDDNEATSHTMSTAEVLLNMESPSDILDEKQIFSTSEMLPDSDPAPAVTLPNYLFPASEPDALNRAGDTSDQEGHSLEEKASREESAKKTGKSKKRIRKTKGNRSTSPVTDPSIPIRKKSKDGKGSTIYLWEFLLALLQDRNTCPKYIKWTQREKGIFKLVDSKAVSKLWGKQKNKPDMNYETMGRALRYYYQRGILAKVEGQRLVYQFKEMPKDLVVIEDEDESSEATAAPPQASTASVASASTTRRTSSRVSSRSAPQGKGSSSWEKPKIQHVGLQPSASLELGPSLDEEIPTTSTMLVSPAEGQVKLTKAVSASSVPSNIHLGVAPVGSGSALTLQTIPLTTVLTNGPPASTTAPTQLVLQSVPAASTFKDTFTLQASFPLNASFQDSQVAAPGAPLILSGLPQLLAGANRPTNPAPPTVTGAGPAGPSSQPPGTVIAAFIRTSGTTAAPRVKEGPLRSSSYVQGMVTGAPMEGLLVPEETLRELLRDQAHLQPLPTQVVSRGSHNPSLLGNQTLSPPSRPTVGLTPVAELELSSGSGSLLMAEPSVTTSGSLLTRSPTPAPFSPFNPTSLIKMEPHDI
HSF1, sequence (Q00613 whole entry): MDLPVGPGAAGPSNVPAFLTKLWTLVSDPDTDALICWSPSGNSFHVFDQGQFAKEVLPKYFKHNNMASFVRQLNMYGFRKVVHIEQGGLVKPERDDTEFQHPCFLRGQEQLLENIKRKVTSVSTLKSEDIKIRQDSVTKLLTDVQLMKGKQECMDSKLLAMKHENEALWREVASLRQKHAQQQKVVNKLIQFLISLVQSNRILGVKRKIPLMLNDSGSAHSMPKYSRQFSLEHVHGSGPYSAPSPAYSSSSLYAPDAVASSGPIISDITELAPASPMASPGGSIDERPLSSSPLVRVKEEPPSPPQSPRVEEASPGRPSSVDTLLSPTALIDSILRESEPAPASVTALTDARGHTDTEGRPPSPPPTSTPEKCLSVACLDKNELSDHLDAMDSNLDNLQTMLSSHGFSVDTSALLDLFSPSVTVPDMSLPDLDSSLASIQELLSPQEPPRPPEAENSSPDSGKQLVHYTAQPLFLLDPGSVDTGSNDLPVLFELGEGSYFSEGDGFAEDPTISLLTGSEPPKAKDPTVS
ETV5, sequence (P41161 whole entry): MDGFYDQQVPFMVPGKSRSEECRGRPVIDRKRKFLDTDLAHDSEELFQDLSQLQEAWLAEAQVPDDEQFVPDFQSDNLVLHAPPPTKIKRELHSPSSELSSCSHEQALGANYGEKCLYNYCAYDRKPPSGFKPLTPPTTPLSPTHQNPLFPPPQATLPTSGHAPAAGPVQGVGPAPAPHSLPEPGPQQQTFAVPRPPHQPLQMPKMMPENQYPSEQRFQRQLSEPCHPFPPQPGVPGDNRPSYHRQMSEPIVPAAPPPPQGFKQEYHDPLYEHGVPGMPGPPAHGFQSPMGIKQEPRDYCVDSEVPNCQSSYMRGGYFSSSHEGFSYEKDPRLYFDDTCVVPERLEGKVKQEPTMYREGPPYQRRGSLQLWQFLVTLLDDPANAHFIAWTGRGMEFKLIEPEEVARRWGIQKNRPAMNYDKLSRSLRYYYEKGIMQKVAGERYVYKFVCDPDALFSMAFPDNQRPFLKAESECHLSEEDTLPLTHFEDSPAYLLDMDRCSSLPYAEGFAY

Q: Which binding signal (FEV) does the source give for TATTGC here?
A: 1.33 fold enrichment (6-mer frequency, TF over GST control)

Q: And the binding signal (ETV5)?
A: 1.34 fold enrichment (6-mer frequency, TF over GST control)

Q: What about the binding signal (HSF1) of the same sequence?
A: 1.21 fold enrichment (6-mer frequency, TF over GST control)

Q: And the binding signal (SPIC)?
A: 1.5 fold enrichment (6-mer frequency, TF over GST control)

Q: And the binding signal (ELF4)?
A: 1.41 fold enrichment (6-mer frequency, TF over GST control)

Q: And the binding signal (ELK4)?
A: 1.29 fold enrichment (6-mer frequency, TF over GST control)

Q: What about the binding signal (ETV2) of the same sequence?
A: 1.22 fold enrichment (6-mer frequency, TF over GST control)

Q: What about the binding signal (ELF3) of the same sequence?
A: 1.2 fold enrichment (6-mer frequency, TF over GST control)

Q: And the binding signal (CRX)?
A: 1.47 fold enrichment (6-mer frequency, TF over GST control)

Q: And the binding signal (ETV1)?
A: 1.45 fold enrichment (6-mer frequency, TF over GST control)

Q: What about the binding signal (ERF) of the same sequence?
A: 1.31 fold enrichment (6-mer frequency, TF over GST control)

Q: What about the binding signal (ETV3L) of the same sequence?
A: 1.4 fold enrichment (6-mer frequency, TF over GST control)

Q: What about the binding signal (ETS2) of the same sequence?
A: 1.36 fold enrichment (6-mer frequency, TF over GST control)

Q: What about the binding signal (SPDEF) of the same sequence?
A: 1.31 fold enrichment (6-mer frequency, TF over GST control)

Q: What about the binding signal (ETV7) of the same sequence?
A: 1.36 fold enrichment (6-mer frequency, TF over GST control)

Q: And the binding signal (ELF5)?
A: 1.27 fold enrichment (6-mer frequency, TF over GST control)

Q: What about the binding signal (ETV3) of the same sequence?
A: 1.41 fold enrichment (6-mer frequency, TF over GST control)

Q: What about the binding signal (ETV6) of the same sequence?
A: 1.38 fold enrichment (6-mer frequency, TF over GST control)
